# About 83,000 compounds went through this panel and 20% of them were active in at least one assay; those are over-represented in the sample as a whole.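 Results are percent growth after 48 hours of single-concentration exposure. 100 means growth as in untreated cells, lower positive values show inhibition; negative values down to -100 show cell death.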 Values without a mark were called inactive. Active and inactive are the calls of the source. The calls were made as follows: active = growth percent below 10; inactive = the rest.
# Assays:
# Test in all cases: NCI-60 one-dose screen, 48 h (100 = growth as untreated, 0 = no growth, -100 = all killed)
# Conditions in all cases: 10 µM
# SK-MEL-2 melanoma = system: SK-MEL-2 melanoma
# EKVX NSCLC = system: EKVX NSCLC
# SN12C renal = system: SN12C renal
# UO-31 renal = system: UO-31 renal
# TK-10 renal = system: TK-10 renal
# ACHN renal = system: ACHN renal
# CAKI-1 renal = system: CAKI-1 renal
# A498 renal = system: A498 renal
# CCRF-CEM leukemia = system: CCRF-CEM leukemia
# MOLT-4 leukemia = system: MOLT-4 leukemia
# RPMI-8226 leukemia = system: RPMI-8226 leukemia
# OVCAR-8 ovarian = system: OVCAR-8 ovarian
# OVCAR-5 ovarian = system: OVCAR-5 ovarian
# OVCAR-4 ovarian = system: OVCAR-4 ovarian
# SK-OV-3 ovarian = system: SK-OV-3 ovarian
# IGROV1 ovarian = system: IGROV1 ovarian
# OVCAR-3 ovarian = system: OVCAR-3 ovarian
# HS 578T breast = system: HS 578T breast
# NCI/ADR-RES ovarian = system: NCI/ADR-RES ovarian
# SR leukemia = system: SR leukemia
SMILES,growth (SK-MEL-2 melanoma),growth (EKVX NSCLC),growth (SN12C renal),growth (UO-31 renal),growth (TK-10 renal),growth (ACHN renal),growth (CAKI-1 renal),growth (A498 renal),growth (CCRF-CEM leukemia),growth (MOLT-4 leukemia),growth (RPMI-8226 leukemia),growth (OVCAR-8 ovarian),growth (OVCAR-5 ovarian),growth (OVCAR-4 ovarian),growth (SK-OV-3 ovarian),growth (IGROV1 ovarian),growth (OVCAR-3 ovarian),growth (HS 578T breast),growth (NCI/ADR-RES ovarian),growth (SR leukemia)
COc1ccc2nc(Nc3cccc(NC(=O)c4ccc(CN5CCN(C)CC5)c(C(F)(F)F)c4)c3)ccc2c1,-98.3% (active),-98% (active),-92.6% (active),-48.2% (active),-44.4% (active),-94.8% (active),-33.7% (active),-42.3% (active),-10.5% (active),-44.6% (active),-33% (active),-38.1% (active),-75% (active),-27.1% (active),-48.8% (active),-69.8% (active),-36% (active),-23.1% (active),-37.9% (active),
COc1cccc(-c2ccc(/C=N/NC(=O)c3[nH]c4ccc(Br)cc4c3-c3ccccc3)o2)c1,19.2%,50.1%,5.67% (active),39.2%,70.4%,22.3%,26%,72.5%,-5.45% (active),1.31% (active),1.18% (active),-16% (active),12.3%,37.3%,34.2%,32.6%,8.31% (active),-1.37% (active),-35% (active),
CS(=O)(=O)Nc1ccc(-c2ccc3c(c2)ncn3-c2ccc(NC(=O)Nc3ccc(Br)cc3)cc2)cc1,-52.1% (active),-0.46% (active),14.2%,2.62% (active),25.7%,4.12% (active),2.14% (active),-17% (active),-14.9% (active),-18.4% (active),-24% (active),17.1%,20.1%,18.1%,1.06% (active),26.7%,5.29% (active),0.433% (active),59.8%,
COc1ccc(C(=O)Nc2ccc(-c3ccc4c(c3)NC(=O)/C4=C\c3ccc[nH]3)cc2)cc1,99.5%,7.85% (active),64.9%,81.3%,98.8%,60.7%,72.7%,118%,26%,55.6%,65.5%,-22.3% (active),51.8%,-36.8% (active),79.2%,65.9%,9.86% (active),-0.0796% (active),-42.8% (active),
O=c1oc2ccc(-c3ccc(F)cc3F)cc2c(=O)n1-c1ccc(Cl)c(C(F)(F)F)c1,-62% (active),-4.43% (active),-15% (active),-3.08% (active),15.3%,-10.9% (active),-15.8% (active),-17.6% (active),-5.71% (active),-8.23% (active),-32.1% (active),6.71% (active),-2.12% (active),16.1%,-4.08% (active),17.8%,11.7%,-0.864% (active),-12.2% (active),
[2H]C([2H])([2H])Oc1ccc2ncc(C#Cc3cncc(C(=O)Nc4ccc(CN5CCN(C)CC5)c(C(F)(F)F)c4)c3)n2n1,-92.7% (active),-60% (active),-78.2% (active),-85.2% (active),-53.4% (active),-88.9% (active),-78.7% (active),-50.6% (active),0.607% (active),-13.6% (active),,-25.7% (active),-92.9% (active),-34.6% (active),-58.4% (active),-62.5% (active),,-47.9% (active),-68% (active),-9.99% (active)
Cc1ccc(CNC(=O)Cc2ccc3c(c2)CN(C2CCC(=O)NC2=O)C3=O)cc1 (stereo not given),0.232% (active),54.5%,4.57% (active),-21.3% (active),33.2%,30.5%,52.6%,-9.84% (active),8.32% (active),-24.9% (active),,,29.5%,0.757% (active),18.4%,2.34% (active),6.03% (active),-15.4% (active),-8.37% (active),38.7%
O=C1c2ccccc2C(=O)c2c1c(C(=O)c1ccc(Cl)cc1)n1c2ccc2c3ccccc3ccc21,107%,97.1%,103%,69.8%,108%,82.1%,92.5%,144%,102%,107%,,103%,115%,107%,95%,105%,109%,93.2%,103%,104%

# — PubChem BioAssay (NCI)
